# In the supplement of paper PMC8728848:
# The entries come from a sample that favours the strongest signals as a whole.
# How the values were obtained:
# Assay in all cases: glycan array binding signal (z-score within array); higher = stronger binding
# Settings in all cases: glycan notation: IUPAC condensed, linker removed
# [1] = molecular target: Gal6S(b1-4)GlcNAc
# Method in brief: (§1)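 Arrays were curated from the Consortium for Functional Glycomics database, 3228 in total, and kept only where the protein sequence was available. Binding is expressed as a within-array Z-score. This score was averaged across arrays of the same protein sequence at different concentrations or buffers and across linkers, and negative values can be read as non-binding.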
# [2] = molecular target: GalNAc(b1-3)Gal
# Method in brief: as §1
# [3] = molecular target: GalNAc3S(b1-4)GlcNAc3S
# Method in brief: as §1
# [4] = molecular target: GlcNAc(a1-4)Gal(b1-4)GlcNAc(b1-3)Gal(b1-4)Glc
# Method in brief: as §1
# [5] = molecular target: GlcNAc(b1-3)Gal(b1-4)GlcNAc(b1-3)Gal(b1-4)GlcNAc
# Method in brief: as §1
# [6] = molecular target: GlcNAc(b1-3)Gal(b1-4)GlcNAc(b1-3)Gal(b1-4)GlcNAc(b1-3)Gal(b1-4)GlcNAc(b1-2)Man(a1-3)[GlcNAc(b1-3)Gal(b1-4)GlcNAc(b1-3)Gal(b1-4)GlcNAc(b1-3)Gal(b1-4)GlcNAc(b1-2)Man(a1-6)]Man(b1-4)GlcNAc(b1-4)GlcNAc
# Method in brief: as §1
# [7] = molecular target: GlcNAc(b1-3)Gal(b1-4)GlcNAc(b1-3)Gal(b1-4)GlcNAc(b1-3)Gal(b1-4)GlcNAc(b1-3)Gal(b1-4)GlcNAc(b1-2)Man(a1-3)[GlcNAc(b1-3)Gal(b1-4)GlcNAc(b1-3)Gal(b1-4)GlcNAc(b1-3)Gal(b1-4)GlcNAc(b1-3)Gal(b1-4)GlcNAc(b1-2)Man(a1-6)]Man(b1-4)GlcNAc(b1-4)[Fuc(a1-6)]GlcNAc
# Method in brief: as §1
# [8] = molecular target: GlcNAc(b1-3)[GlcNAc(b1-6)]Gal(b1-4)GlcNAc
# Method in brief: as §1
# [9] = molecular target: GlcNAc(b1-4)GlcNAc
# Method in brief: as §1
# [10] = molecular target: GlcNAc(b1-4)GlcNAc(b1-4)GlcNAc
# Method in brief: as §1
# [11] = molecular target: GlcNAc(b1-6)GalNAc
# Method in brief: as §1
# [12] = molecular target: Kdn(a2-3)Gal(b1-3)GlcNAc
# Method in brief: as §1
# [13] = molecular target: Man(a1-2)Man(a1-3)[Man(a1-2)Man(a1-6)]Man(a1-6)[Man(a1-2)Man(a1-2)Man(a1-3)]Man
# Method in brief: as §1
# [14] = molecular target: Man(a1-3)[Man(a1-6)]Man(a1-6)[Man(a1-2)Man(a1-3)]Man(b1-4)GlcNAc(b1-4)GlcNAc
# Method in brief: as §1
# [15] = molecular target: Neu5Ac(a2-3)Gal(b1-3)[Fuc(a1-4)]GlcNAc
# Method in brief: as §1
# [16] = molecular target: Neu5Ac(a2-3)Gal(b1-4)GlcNAc(b1-3)Gal(b1-3)GlcNAc
# Method in brief: as §1
# [17] = molecular target: Neu5Ac(a2-3)Gal(b1-4)GlcNAc(b1-3)GalNAc
# Method in brief: as §1
# [18] = molecular target: Neu5Ac(a2-3)Gal(b1-4)GlcNAc(b1-6)[Gal(b1-3)]GalNAc
# Method in brief: as §1
# [19] = molecular target: Neu5Ac9Ac(a2-6)Gal(b1-4)GlcNAc
# Method in brief: as §1
# [20] = molecular target: Neu5Gc(a2-3)Gal(b1-3)[Fuc(a1-4)]GlcNAc
# Method in brief: as §1
# [21] = molecular target: Neu5Gc(a2-6)GalNAc
# Method in brief: as §1
# [22] = molecular target: Neu5Gc(a2-8)Neu5Gc(a2-6)Gal(b1-4)GlcNAc
# Method in brief: as §1
binder,measurement,setting,value
LecB PA7 (Pseudomonas aeruginosa) (protein) MATQGVFTLPANTRFGVTAFANSSATQTVKVLVNNETAATFTGQSTNNAVIGSQVLNSGGGGKVQIQVSVNGRSSDLVSAQVILANELNVALVGSEDSTDNDYNDAVVVINWPLG,glycan array binding signal (z-score),[1],-0.501
same,glycan array binding signal (z-score),[2],-0.493
same,glycan array binding signal (z-score),[3],-0.517
same,glycan array binding signal (z-score),[4],-0.505
same,glycan array binding signal (z-score),[5],-0.503
same,glycan array binding signal (z-score),[6],-0.467
same,glycan array binding signal (z-score),[7],0.402
same,glycan array binding signal (z-score),[8],-0.516
same,glycan array binding signal (z-score),[9],-0.486
same,glycan array binding signal (z-score),[10],-0.497
same,glycan array binding signal (z-score),[11],-0.504
same,glycan array binding signal (z-score),[12],-0.511
same,glycan array binding signal (z-score),[13],3.2
same,glycan array binding signal (z-score),[14],2.3
same,glycan array binding signal (z-score),[15],3.31
same,glycan array binding signal (z-score),[16],-0.505
same,glycan array binding signal (z-score),[17],-0.466
same,glycan array binding signal (z-score),[18],-0.087
same,glycan array binding signal (z-score),[19],-0.502
same,glycan array binding signal (z-score),[20],2.03
same,glycan array binding signal (z-score),[21],-0.508
same,glycan array binding signal (z-score),[22],-0.507
